PubChem BioAssay AID1006 (Sanford-Burnham Center for Chemical Genomics, 2008)
Hit rate of the full screen: of about 200,000 compounds, about 3,000 (1.5%) were called active. The list comes from a sample in which actives are over-represented; it also holds similar structures and randomly drawn compounds. Unmarked numbers belong to inactive results.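 The calls were made as follows: active = inhibition above about 50% when tested at 10 µM (limit read from the data); inactive = the rest.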

Each molecule was assayed against Luciferin 4-monooxygenase (Photinus pyralis) (UniProt P08659) (assay: firefly luciferase enzyme inhibitors, primary screen, artefact control for luciferase-based inhibitor screens, biochemical, luminescence, ATPLite (AID 1006)). Conditions: 10 min, at 10 µM, active compounds read high.
Luciferin 4-monooxygenase (Photinus pyralis), sequence (P08659 whole entry, looked up): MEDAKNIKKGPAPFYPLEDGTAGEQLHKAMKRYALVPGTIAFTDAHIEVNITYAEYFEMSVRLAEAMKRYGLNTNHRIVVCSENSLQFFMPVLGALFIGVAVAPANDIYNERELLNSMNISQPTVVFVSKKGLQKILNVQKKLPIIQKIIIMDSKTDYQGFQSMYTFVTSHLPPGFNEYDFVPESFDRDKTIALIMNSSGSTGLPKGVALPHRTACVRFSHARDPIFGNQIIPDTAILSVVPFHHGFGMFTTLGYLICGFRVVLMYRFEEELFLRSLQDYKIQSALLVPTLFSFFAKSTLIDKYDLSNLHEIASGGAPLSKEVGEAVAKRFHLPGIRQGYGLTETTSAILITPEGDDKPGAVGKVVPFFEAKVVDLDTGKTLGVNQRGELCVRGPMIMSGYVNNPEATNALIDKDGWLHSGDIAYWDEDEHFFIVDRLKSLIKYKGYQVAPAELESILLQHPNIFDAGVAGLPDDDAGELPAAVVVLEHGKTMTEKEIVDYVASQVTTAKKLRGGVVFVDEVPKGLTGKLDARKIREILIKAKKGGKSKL

Row | SMILES | inhibition
1 | CC(C)CNC(=O)C(=O)Nc1ccc(N(C)C)cc1 | 5.5%
2 | Cc1ccsc1C(=O)OCC(=O)c1cc2ccccc2o1 | 1.6%
3 | CCN(CC)c1ccc(C(=O)N/N=C/c2ccc(N3CCOCC3)cc2)cc1 | -7%
4 | Cc1cccc(NC(=O)NC(=S)NC(=O)c2ccccc2)c1 | 12.7%
5 | CCCCOC(=O)c1[nH]c(C)c(C(=O)OC)c1C | 15.4%
6 | Cc1ccc(S(=O)(=O)N2CCC(C(=O)NCC3CCCO3)CC2)cc1 (configuration not stated) | -6.3%
7 | COc1cccc(C(=O)Nc2cc3c(cc2Br)OCCCO3)c1 | 64.3% (active)
8 | O=C(CCC(=O)N1CCCC1)Nc1ccc([N+](=O)[O-])cc1 | -1.6%
9 | Nc1c(NCCc2ccccc2)c2ccccc2oc1=O | -4%
10 | COc1ccc(-n2ncc3c(N4CCc5ccccc54)ncnc32)cc1 | 41.9%
11 | c1ccc(-c2cn3cccnc3n2)cc1 | 2.6%
12 | Cc1ccc(NC(=O)c2cccs2)cc1S(=O)(=O)N(C)C | 15.2%
13 | Cc1cc(Cl)ccc1NC(=S)N1CCC(C(N)=O)(N2CCCCC2)CC1 | -2.1%
14 | Cn1cnnc1SCC(=O)NNC(=O)COc1ccc(Br)cc1 | 3.3%
15 | O=C(O)/C=C/c1cn(-c2ccccc2)nc1-c1cccs1 | 18%
16 | CCNC(=S)N1CCN(c2ncccn2)CC1 | -2.5%
17 | CCc1ccccc1N1C(=O)C2C3CC(=O)C(c4ccccc43)C2C1=O (configuration not stated) | -5.1%
18 | COc1ccc(C(=O)/C=C/Nc2ccccn2)cc1 | 92.4% (active)
19 | Cc1ccc(NC(=O)Nc2ccc3oc(C)nc3c2)cc1 | 70.8% (active)

Row | SMILES | inhibition
20 | CC(C)(C)Cc1nnc(NC(=O)c2cc(-c3ccccc3)nc3ccccc23)s1 | -4.3%
21 | CC(C)C1Nc2c(C(=O)O)cccc2C(Nc2ccccc2C(=O)O)C1(C)C (configuration not stated) | 0.1%
22 | COc1ccc(C(=S)Nc2ccccc2)cc1 | 8.7%
23 | NC(=O)Cc1nc2scc(-c3ccc(Cl)cc3)c2c(=O)[nH]1 | -1.4%
24 | C/C(=C\C(=O)c1ccc(Br)cc1)N1CCCCC1 | 3.9%
25 | O=C(C1=C[C@H](C2CC2)C[C@H](OCc2ccc(CO)cc2)O1)N1CCN(Cc2ccccc2)CC1 | -13.1%
26 | O=[N+]([O-])c1ccc2c(c1)C(N1CCOCC1)/C(=C/C1(O)CCCCC1)O2 (configuration not stated) | 0.2%
27 | O=C(CCCN1C(=O)/C(=C\c2ccco2)SC1=S)Nc1cccc2ccccc12 | -1.3%
28 | Cc1noc(NS(=O)(=O)c2ccc(N/C=C/C(=O)c3ccccc3)cc2)c1C | -2.7%
29 | Cc1cc(=O)oc(C)c1C(=O)N1CCCCC1 | -6.7%
30 | COc1cccc(/C=N\NC(=O)C2=NNC(=O)C2C)c1O (configuration not stated) | 83.5% (active)
31 | CC(C)c1cc(C(N)=O)c(NC(=O)c2cccc(COc3ccc(Br)cc3)c2)s1 | -2.6%
32 | CCOC(=O)C1=C(N)N(c2ccc(C)cc2)C2=C(C(=O)CCC2)C1c1cccs1 (configuration not stated) | -3.4%
33 | O=C(O)c1ccc(/C=N/NC(=O)c2ccc(Br)cc2)cc1 | 15.3%
34 | NC(=O)C1CCN(C(=O)COc2cccc3cccnc23)CC1 | -10%
35 | CN(C)c1nccc(NCc2ccccc2)c1C#N | -1.3%
36 | O=C(O)/C=C/c1ccc(OCCCF)cc1 | -2.5%
37 | Cc1ccnc2nc(C(=O)Nc3nnc(-c4ccccc4)o3)nn12 | -2.4%
38 | O=C(OC1CCOC1=O)c1cccc(S(=O)(=O)Nc2ccc(F)cc2)c1 (configuration not stated) | -4.8%

Row | SMILES | inhibition
39 | CC(=O)n1c(C=Nc2ccccc2)c(O)c2ccccc21 | 61.6% (active)
40 | O=C(NCC(O)c1ccc([N+](=O)[O-])cc1)C1CCCCC1 (configuration not stated) | -2.2%
41 | NC(=O)Cc1ccc2sc(-c3ccccc3)nc2c1 | 65.2% (active)
42 | COc1ccc(Nc2nc(NCc3ccco3)nc(N/N=C/c3ccccc3Cl)n2)cc1 | -1.1%
43 | O=C(CCCN1C(=O)/C(=C/c2ccccc2)SC1=S)Nc1ccc(O)cc1 | 57.6% (active)
44 | Cc1cc2nc(C(F)(F)F)cc(-c3cccs3)n2n1 | -2.2%
45 | N/C(=N\OC(=O)CC1CCCCC1)c1ccccc1 | 90.2% (active)
46 | FC(F)(F)c1cnc(Oc2ccccc2-c2nnc(-c3ccc(Cl)cc3)o2)c(Cl)c1 | -1.6%
47 | COc1ccc(NC(=O)C2CCCN(S(=O)(=O)c3cccc4cccnc34)C2)cc1 (configuration not stated) | -0.5%
48 | Cc1ccc(C(=O)N2CCCCCC2)cc1Br | -7.1%
49 | CCN(CC)c1ccc([N+](=O)[O-])cc1C(=O)O | -4.3%
50 | CCc1nnc(NC(=O)[C@@H](NC(=O)c2cccc(C)c2)C(C)C)s1 | -3.8%
51 | O=C(NCCc1ccc(F)cc1)c1n[nH]c2ccccc12 | 14.4%
52 | OCCNc1nc2ccccc2[nH]1 | -5.9%
53 | CCOc1ccc(/C=N/Nc2nncc(-c3ccccc3)n2)cc1OC | 9.9%
54 | CSCC[C@H](NC(=O)OC(C)(C)C)C(=O)N/N=C/c1cc2ccc(C)cc2nc1Cl | -6.9%
55 | Cc1cc(C)nc(SCC(=O)N(C)C)n1 | -4.6%
56 | S=C(NCCc1ccccc1)N1CCCCC1 | 9.6%
57 | CC(NC(=O)Nc1ccc2c(c1)OCO2)c1ccncc1 (configuration not stated) | -4.9%
